Measurements from ChEMBL document CHEMBL4513216, “Probing the Open Global Health Chemical Diversity Library for Multistage-Active Starting Points for Next-Generation Antimalarials” (ACS Infect Dis, 2020).
About 8,600 (12%) of roughly 69,000 compounds showed an effect of 50% or more. Only a selection was taken, and strong results are over-represented in it overall.

What follows are molecules tested on Plasmodium berghei (assay: Screen against P. berghei liver stage (PbLuc), transformed with Luciferase, at 10uM). Conditions: tested at 10 uM.
Assay type: functional, HepG2
With `CCOc1ncccc1NC(=O)NCC(O)c1ccc(OC)cc1` (configuration not stated) the INHIBITION was 44.1%.
`CCS(=O)(=O)Cc1csc(-c2ccc(S(C)(=O)=O)cc2)n1` showed an INHIBITION of 3.4%.
`CCn1cc(-c2cc(-c3cc(CN(C)C)cs3)nc(N)c2C#N)c(C)n1` was tested, and the INHIBITION was 76.6%.
`CS(=O)(=O)N1CCOCC12CCN(c1nncs1)CC2` was tested, and the INHIBITION was 26.5%.
Work on `Cc1cc(C(=O)NC2CCC3(CCC(=O)N3C)CC2)no1` (configuration not stated) yielded an INHIBITION of 28.4%.
`Cc1ccccc1C1(C(=O)NCCN2CCCC(C)C2)CCOCC1` (configuration not stated) gave an INHIBITION of 49.8%.
`NC(=O)C1CCCN(C(=O)c2cccc(OCc3cscn3)c2)C1` (configuration not stated) was tested, and the INHIBITION was 24.05%.
`CSc1ccc(CCN2CCN([C@H]3CCCC[C@@H]3O)CC2)cc1` gave an INHIBITION of 25.1%.
`CS(=O)(=O)NC[C@]12COC[C@H]1CN(C(=O)N1CCCC1)C2` gave an INHIBITION of 21.3%.
In the case of `COc1cnc(C2(O)CCN(C(=O)c3ccncc3)CC2)c(OC)n1`, the INHIBITION was 37.5%.
In the case of `CC(C)N1CCO[C@H]2CN(C(=O)c3ccsc3)C[C@H]21`, the INHIBITION was -5.05%.
Molecule `Cn1cc(CNC2CCOCC2)c(-c2cc3ccccc3o2)n1` has an INHIBITION of 39.6%.
`CO[C@H]1CO[C@@]2(CCCN(C(=O)N3CCCC3)C2)C1` was tested, and the INHIBITION was 45.7%.
`Cc1cnccc1N1CCCN(C(=O)CCCn2ccnc2C)CC1` showed an INHIBITION of -2.48%.
For `Cc1noc(CCCC(=O)NC(C)c2ccc(Cl)s2)n1` (configuration not stated), the INHIBITION was -2.95%.
In the case of `CCc1cc(C(=O)N2CCCC(c3cc(=O)nc4n3CCC4)C2)no1` (configuration not stated), the INHIBITION was -35.5%.
In the case of `OC1CCN(c2ccc(CNc3nc4ccccc4o3)cc2F)CC1`, the INHIBITION was -37.7%.
In the case of `Cc1cnc2c(C(=O)N3CCCC(OCc4ccccn4)C3)cnn2c1` (configuration not stated), the INHIBITION was 37.9%.
Molecule `O=C(c1ccc2cc[nH]c2c1)N1CCCN(Cc2cscn2)CC1` has an INHIBITION of 13.6%.
With `CCOC(=O)CNC(=O)Cn1c(-c2ccoc2)nc(C)c1C` the INHIBITION was 8.52%.
Molecule `CCn1cc(NC(=O)NCCc2ccc3c(c2)OCO3)cn1` has an INHIBITION of -23.9%.
`CCn1nccc1CN(C)C(=O)Cn1cc2c(n1)c(C)nn2CC` showed an INHIBITION of 35%.
For `O=C(NC[C@H]1OC[C@@H](NCc2cccs2)[C@@H]1O)N1CCOCC1`, the INHIBITION was -0.371%.
In the case of `FC(F)(F)c1cc(C2CCCN(c3ncccn3)C2)n2ccnc2n1` (configuration not stated), the INHIBITION was 7.43%.
Work on `Cc1ccc(CN2CCCC3(COCCN(Cc4c[nH]nn4)C3)C2)s1` (configuration not stated) yielded an INHIBITION of 65.6%.
In the case of `O=C(O)[C@@H]1CN(C(=O)c2ccc(Cl)cc2)C[C@H]1c1cccc(F)c1`, the INHIBITION was 13.3%.
Work on `CN(C)C(=O)CN1CCCC2(CCN(c3ccsc3)C2=O)C1` (configuration not stated) yielded an INHIBITION of 40.4%.
For `Cc1ccsc1CN1C[C@@H]2COC[C@]2(CNC(=O)c2ccco2)C1`, the INHIBITION was 63.7%.
For `NC(=O)C1CCN(C(=O)c2ccc(OCc3cscn3)cc2)CC1`, the INHIBITION was 56.85%.
`CCc1cccc(N2CCC(NC(=O)c3ccncc3)CC2)c1` was tested, and the INHIBITION was 23.5%.
`Fc1ccc(CN2CCC3(CC2)CC(c2cccnc2)CO3)cc1` (configuration not stated) showed an INHIBITION of 15.4%.
`COc1ccc(-n2cccn2)c(CN2CCC(O)(CO)CC2)c1` was tested, and the INHIBITION was 21.2%.
`CC(C(=O)NCc1ccnc(N2CCCC2)c1)n1cccn1` (configuration not stated) showed an INHIBITION of 13.275%.
With `Cc1ccoc1C(=O)N1CCc2ccc(=O)n(CCN(C)C)c2CC1` the INHIBITION was -16.2%.
In the case of `CC(C)C(CNC(=O)Nc1cn[nH]c1)N1CCOCC1` (configuration not stated), the INHIBITION was 7.67%.
In the case of `CC(C)CN1CC[C@@H]2[C@@H]1CCN2C(=O)N1CCCC1`, the INHIBITION was 31.9%.
For `CCc1c(C)nc2ccccc2c1N1CCC(NC(C)=O)CC1`, the INHIBITION was 37.2%.
`CCCn1ncc(CN2CCCC(C(=O)c3ccc(SC)cc3)C2)c1C` (configuration not stated) showed an INHIBITION of 83.9%.
For `Cn1cc(C2CCCN2C(=O)CCCOc2ccccc2F)cn1` (configuration not stated), the INHIBITION was 0.914%.
`COCC1c2c(cnn2C)CCN1Cc1cccc(C)c1` (configuration not stated) was tested, and the INHIBITION was 26.3%.
Work on `CCOC(=O)CCNC(=O)N1CCCC(CNC(=O)c2ccco2)C1` (configuration not stated) yielded an INHIBITION of 15.7%.
`Cc1ccc(S(=O)(=O)N[C@H](CO)C(C)C)cc1N(C)C` was tested, and the INHIBITION was 6.94%.
`CCOc1ccnc(N2CCN(C(=O)c3ccn(C)c(=O)c3)CC2)n1` was tested, and the INHIBITION was 4.71%.
`Cc1ccc(CCC(=O)N2CCOCC2)cc1Cl` was tested, and the INHIBITION was -18%.
For `COCc1cnc2n1CCN(C(=O)C1=CCCC1)C2C` (configuration not stated), the INHIBITION was -56.3%.
For `Cc1ccc(CN2CCOC3(CCCN(c4cccc(F)c4)C3)C2)o1` (configuration not stated), the INHIBITION was 81.2%.
Molecule `O=C(NCCCNc1ccc(C(F)(F)F)cn1)c1ccc2c(c1)OCO2` has an INHIBITION of 60.5%.
Molecule `COc1ccc(Br)cc1SCCS(C)(=O)=O` has an INHIBITION of 29%.
Work on `NC(=O)N1CCC2(CC1)CN(c1ccsc1)C(=O)CO2` yielded an INHIBITION of 54.6%.
`CN(CCNC(=O)c1cccnc1)S(C)(=O)=O` gave an INHIBITION of 30.9%.
Work on `COCC(=O)N1CC(=O)c2sc(Nc3ccc(F)cc3F)nc2C1` yielded an INHIBITION of 53%.
`O=C1COC2(CCN(Cc3ccncc3)CC2)CN1c1ccccc1` gave an INHIBITION of -27.4%.
Molecule `CN(Cc1cccc(F)c1)C(=O)c1cc2c([nH]c1=O)CCCC2=O` has an INHIBITION of 8.535%.
`Cc1cccc(CN2CCC3(CCCN(Cc4cnn(C)c4)C3)C2)n1` (configuration not stated) was tested, and the INHIBITION was 64.7%.
In the case of `O=C1CCC[C@]2(CN(S(=O)(=O)C3CCCCC3)C[C@H]2c2cccnc2)N1`, the INHIBITION was -11.4%.
For `CS(=O)(=O)NC1CCCN(C(=O)Nc2cccnc2N2CCCC2)C1` (configuration not stated), the INHIBITION was 21.1%.
`Cc1cccc(C(=O)NCc2cccnc2N(C)C)n1` was tested, and the INHIBITION was 35.6%.
In the case of `CN(C)C(=O)N1CCN(Cc2cnn(C)c2)CC2(CNC(=O)C2)C1` (configuration not stated), the INHIBITION was 17.6%.
With `CCCc1cc(=O)[nH]c(-n2nc(C3CC3)cc2N)n1` the INHIBITION was 94%.
Work on `O=C(NCCO)c1coc(CN2CCN(c3ccccc3F)CC2)n1` yielded an INHIBITION of 26.9%.
In the case of `Cc1noc(C)c1-c1ccc(C2CCCN2C(=O)Cn2ccnc2)nc1` (configuration not stated), the INHIBITION was 53.2%.
Molecule `CN1CCN(S(=O)(=O)NCC2COc3ccccc3C2)CC1` (configuration not stated) has an INHIBITION of -22.1%.
Molecule `CCc1nc2n(n1)CC(NCCC(=O)Nc1cc(C)on1)CC2` (configuration not stated) has an INHIBITION of 7.08%.
Work on `COCCN1C(=O)[C@]2(CC[C@@H]3CN(C(=O)NCC(C)C)C[C@@H]32)N=C1C` yielded an INHIBITION of 18.1%.
Work on `COCCC(=O)N1CCC(c2nc(O)cc(-c3ccncc3)n2)C1` (configuration not stated) yielded an INHIBITION of -0.902%.
In the case of `Cc1cncc(C(=O)N2C[C@@H](C(=O)O)[C@H](C(C)C)C2)c1`, the INHIBITION was 72.2%.
For `CN1CCCn2c(nc(CNC(=O)c3ccsc3)cc2=O)C1`, the INHIBITION was 35.8%.
`Cc1ccc(=O)n(CC2(O)CCN(Cc3cnn(C)c3)CC2)n1` was tested, and the INHIBITION was -3.31%.
Work on `Cc1noc(C)c1CN(C)CCc1nc(-c2cccc(Cl)c2)no1` yielded an INHIBITION of 88.1%.
In the case of `COCc1cc(NCCc2ccc(S(N)(=O)=O)cc2)n2nccc2n1`, the INHIBITION was 26.6%.
Molecule `CS(=O)(=O)N1C[C@H]2CN(CC3CC3)C(=O)[C@H]2C1` has an INHIBITION of 85.2%.
Molecule `CCc1nnc2n1CCN(Cc1cc(Cl)c3c(c1)OCCCO3)C2` has an INHIBITION of 23.6%.
